Bioassay records from PubChem.
This excerpt belongs to a sample that is enriched for hits.
miR122 inh: activators of miR-122 sensor in Huh7 cells | 0.14% of 340,000 active | activation, % at 12.5 µM | AID 623901 | Huh7 psiCHECK-miR122 Renilla luciferase sensor, 48 h;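 active = mean activation of 30% or more, with every replicate also reaching 30%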;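 also: 0% = median of neutral control wells and 100% = median of positive control wells; higher luciferase signal means stronger suppression of miR-122 activity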
The depositor's hits bear a star.

C[C@H](CO)N1C[C@H](C)[C@@H](CN(C)Cc2ccc(C(F)(F)F)cc2)Oc2c(NC(=O)c3nc4ccccc4s3)cccc2C1=O was read as miR122 inh -92.
`CCC(=O)Nc1ccc2c(c1)OC[C@H](C)N(CCC(F)(F)F)C[C@@H](C)[C@H](OC)CN(C)C2=O` gave miR122 inh 1.
For C[C@H](CO)N1C[C@H](C)[C@H](CN(C)S(=O)(=O)c2ccc(F)cc2)Oc2ncc(/C=C/c3ccccc3)cc2C1=O the results were miR122 inh 7.
O=C1/C(=C/c2ccncc2)CCC/C1=C\c1ccncc1 was read as miR122 inh 78*.
`CCCNC(=O)Nc1ccc2c(c1)OC[C@H](C)N(C)C[C@@H](C)[C@@H](OC)CN(C)C2=O` gave miR122 inh -3.
CN1C(=O)c2cc(NC(=O)c3cccs3)ccc2OC[C@@H]2O[C@@H](CC(=O)NCCN3CCCCC3)CC[C@H]21 was read as miR122 inh 83*.
Screening C[C@@H]1CN([C@@H](C)CO)C(=O)c2cc(C#Cc3ccccc3)cnc2O[C@H]1CN(C)Cc1ccccn1 returned miR122 inh 7.
C[C@@H](O)C#Cc1cnc2c(c1)C(=O)N([C@@H](C)CO)C[C@H](C)[C@H](CN(C)C(=O)CN(C)C)O2 was read as miR122 inh 2.
Screening CNc1nc(NCC2CCCCC2)c2sccc2n1 returned miR122 inh 43*.
Screening CNC[C@@H]1Oc2cc(C#CCC3CCCC3)ccc2S(=O)(=O)N([C@@H](C)CO)C[C@@H]1C returned miR122 inh 2.
For COc1ccccc1S(=O)(=O)N(C)C[C@@H]1Oc2ncc(-c3ccc(C)cc3)cc2C(=O)N([C@H](C)CO)C[C@H]1C the results were miR122 inh 8.
Screening C[C@@H]1CN([C@@H](C)CO)S(=O)(=O)c2ccc(-c3ccccc3)cc2O[C@@H]1CN(C)C(=O)c1ccc2c(c1)OCO2 returned miR122 inh 44*.
Screening C[C@@H]1CN([C@@H](C)CO)S(=O)(=O)c2ccc(-c3ccc(C(=O)N(C)C)cc3)cc2O[C@@H]1CN(C)C returned miR122 inh 2.
Screening C[C@@H]1CN([C@H](C)CO)C(=O)c2cc(C#Cc3cccc(F)c3)cnc2O[C@H]1CN(C)C(=O)C1CC1 returned miR122 inh -4.
Screening CCC(=O)N(C)C[C@H]1Oc2cc(C#C[C@@H](C)O)ccc2S(=O)(=O)N([C@@H](C)CO)C[C@@H]1C returned miR122 inh 7.
C[C@H]1CN([C@@H](C)CO)C(=O)c2cc(-c3cccnc3)cnc2O[C@H]1CN(C)S(C)(=O)=O was read as miR122 inh 0.
`CCCNC(=O)N(C)C[C@@H]1Oc2ncc(C#C[C@H](C)O)cc2C(=O)N([C@@H](C)CO)C[C@@H]1C` gave miR122 inh -2.
Screening C[C@@H]1CN([C@@H](C)CO)C(=O)c2cc(-c3cccc(C(=O)N(C)C)c3)cnc2O[C@@H]1CN(C)S(=O)(=O)c1ccc(F)cc1 returned miR122 inh 2.
CCCNC(=O)N(C)C[C@H]1Oc2cc(Br)ccc2S(=O)(=O)N([C@H](C)CO)C[C@H]1C was read as miR122 inh -10.
C[C@@H]1CN([C@H](C)CO)C(=O)c2cc(C#CC3CCCC3)cnc2O[C@H]1CN(C)C(=O)C1CCC1 was read as miR122 inh -2.
Screening COc1cccc(-c2cnc3c(c2)C(=O)N([C@@H](C)CO)C[C@@H](C)[C@H](CN(C)Cc2ccccc2)O3)c1 returned miR122 inh -7.
Cc1ccccc1-c1cnc2c(c1)C(=O)N([C@H](C)CO)C[C@@H](C)[C@H](CN(C)Cc1ccccc1F)O2 was read as miR122 inh -121.
CCCC#Cc1ccc2c(c1)O[C@@H](CN(C)C(=O)c1cccnc1)[C@@H](C)CN([C@@H](C)CO)S2(=O)=O was read as miR122 inh -12.
For C[C@@H]1CN([C@H](C)CO)C(=O)c2cc(C#Cc3ccc(F)cc3)cnc2O[C@@H]1CN(C)C(=O)c1ccccc1F the results were miR122 inh 9.
For CCCNC(=O)N(C)C[C@@H]1Oc2ncc(-c3ccc(C(=O)N(C)C)cc3)cc2C(=O)N([C@@H](C)CO)C[C@@H]1C the results were miR122 inh 1.
`C[C@@H]1CN([C@H](C)CO)C(=O)c2cc(C#CCN(C)C)cnc2O[C@@H]1CN(C)C(=O)Cc1ccncc1` gave miR122 inh -3.
`O=[N+]([O-])c1ccc(N/N=C/c2ccc[nH]2)cc1` gave miR122 inh 45*.
`C[C@H](CO)N1C[C@H](C)[C@H](CN(C)C(=O)Nc2ccc(F)cc2)Oc2cc(C#CC3(O)CCCC3)ccc2S1(=O)=O` gave miR122 inh -1.
